The record followed here is PubChem BioAssay (NCI).

Structures are written as SMILES. This is part of a sample that, as a whole, favours compounds with a hit. Of some 83,000 tested, about 20% had one in any assay.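 The test compound was applied at a single concentration to cells in 96-well plates for 48 hours, and percent growth was recorded.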 Unmarked numbers belong to inactive results. Activity calls are given as the source filed them. How the source made its calls: active means growth percent below 10; inactive means the rest.

Among the test systems are NCI-H23 lung; NCI-H226 lung; NCI-H322M lung; HOP-62 NSCLC; NCI-H460 lung; HOP-92 NSCLC; NCI-H522 lung; A549/ATCC NSCLC; 786-0 renal; COLO 205 colon.
Assay in all cases: NCI-60 one-dose screen, 48 h (100 = growth as untreated, 0 = no growth, -100 = all killed)
Common to all, as to details: 10 µM unless noted

With `c1c[nH]c(CNC2CCCCC2)c1`, the growth in the test with NCI-H23 lung was 97.7%; with NCI-H226 lung it was 102%; with NCI-H322M lung, 104%; in the test on HOP-62 NSCLC it was 103%; in the test on NCI-H460 lung, 105%; in the test on HOP-92 NSCLC, 72.9%. Besides, the growth in the test with NCI-H522 lung was 109%; with A549/ATCC NSCLC, 103%; in the test with 786-0 renal, 112%; with COLO 205 colon, 115%.
`Cc1c(C(=O)N[C@@H](Cc2ccccc2)C(=O)C(=O)NCCc2ccccc2)[nH]c2ccccc2c1=O`: the growth in the test with NCI-H23 lung was 93.5%; in the test on NCI-H226 lung, 101%; with NCI-H322M lung, 96.2%; with HOP-62 NSCLC it was 111%; in the test on NCI-H460 lung, 87.2%; with HOP-92 NSCLC it was 116%. Further, the growth is 97.6% in the test with NCI-H522 lung, 98.8% with A549/ATCC NSCLC, 107% in the test on 786-0 renal and 31.2% in the test on COLO 205 colon.
In the case of `O=C(NCCCNc1cc(-c2cn(-c3ccccc3)nc2-c2cccc(O)c2)ccn1)c1ccccc1`, the growth with NCI-H23 lung was 46%; with NCI-H226 lung, 54.9%; with NCI-H322M lung, 75.2%; in the test with HOP-62 NSCLC, 47%; in the test with NCI-H460 lung, 30.4%; with HOP-92 NSCLC it was 49.8%. Also, the growth in the test with NCI-H522 lung was 7.01% (active); in the test on A549/ATCC NSCLC, 21%; in the test with 786-0 renal, -29.8% (active); in the test on COLO 205 colon it was -60.3% (active).
For `O=C(NCCNc1cc(-c2cn(-c3ccccc3)nc2-c2cccc(O)c2)ccn1)Nc1ccccc1`, the growth is 69.4% in the test on NCI-H23 lung; 70.6% with NCI-H226 lung; 95.3% with NCI-H322M lung; 63.7% with HOP-62 NSCLC; 86.2% with NCI-H460 lung; 54.5% with HOP-92 NSCLC. The growth was 70.8% in the test on NCI-H522 lung, 52.5% with A549/ATCC NSCLC, 71.4% in the test with 786-0 renal and 81.2% in the test with COLO 205 colon.
With `COC(=O)c1c2c(c(C)[n+]([O-])c1C)C(=O)C(NCc1ccc(F)cc1)=CC2=O`, the growth with NCI-H23 lung was 31%; in the test on NCI-H226 lung, 81.6%; with NCI-H322M lung, 15.9%; with HOP-62 NSCLC, 48.2%; in the test on NCI-H460 lung it was 11.5%; with HOP-92 NSCLC, 42.5%. The growth in the test on NCI-H522 lung is -11.6% (active); in the test with A549/ATCC NSCLC, 4.34% (active); with 786-0 renal, 48.7%; with COLO 205 colon, -49.8% (active).
Regarding `CCN(CC)Cc1cccc(C(=O)OC)c1`, the growth is 96.6% in the test with NCI-H23 lung; 90.2% in the test on NCI-H226 lung; 106% with NCI-H322M lung; 85.2% with HOP-62 NSCLC; 103% with NCI-H460 lung; 87.7% in the test on HOP-92 NSCLC. Moreover, the growth in the test on NCI-H522 lung is 101%; with A549/ATCC NSCLC, 69%; with 786-0 renal it was 90.7%; in the test on COLO 205 colon it was 106%.
As to `O=C(NCCCNc1cc(-c2cn(-c3ccccc3)nc2-c2cccc(O)c2)ccn1)c1ccc(F)cc1`, the growth with NCI-H23 lung is 42%; in the test with NCI-H226 lung, 58.9%; with NCI-H322M lung, 62.8%; with HOP-62 NSCLC, 26.2%; with NCI-H460 lung, 27.9%; with HOP-92 NSCLC, 14.4%. The growth in the test on NCI-H522 lung was 9.35% (active); in the test with A549/ATCC NSCLC, 16.1%; in the test on 786-0 renal it was -49.4% (active); with COLO 205 colon, -59.1% (active).
`COc1ccccc1NC(=O)N/C(N)=N/c1nc2ccccc2s1`: the growth is 33% in the test on NCI-H23 lung; 63.4% in the test with NCI-H226 lung; 41.6% with NCI-H322M lung; 32.7% in the test on HOP-62 NSCLC; 10.1% with NCI-H460 lung; 62.1% in the test on HOP-92 NSCLC. Besides, the growth was 4.23% (active) with NCI-H522 lung, 25.1% in the test on A549/ATCC NSCLC, 40.2% in the test with 786-0 renal and -3.41% (active) with COLO 205 colon.
With `Cc1occc1-c1n[nH]c(=S)n1N1C(=O)CSC1=S`, the growth in the test with NCI-H23 lung is 102%; with NCI-H226 lung, 98.7%; with NCI-H322M lung it was 99.4%; in the test on HOP-62 NSCLC it was 104%; in the test on NCI-H460 lung, 104%; with HOP-92 NSCLC, 103%. Besides, the growth in the test on NCI-H522 lung is 89.3%; in the test with A549/ATCC NSCLC it was 103%; in the test with 786-0 renal, 100%; in the test with COLO 205 colon it was 111%.
Turning to `COc1ccccc1CNCCCN1C(=O)c2ccc3c4c(ccc(c24)C1=O)C(=O)N(CCCNCCCCN)C3=O`, the growth in the test with NCI-H23 lung is -38.6% (active); in the test on NCI-H226 lung, -56.5% (active); with NCI-H322M lung, -10.1% (active); in the test with HOP-62 NSCLC it was -31% (active); in the test on NCI-H460 lung, -46.2% (active); in the test on HOP-92 NSCLC it was -16% (active). Besides, the growth in the test with NCI-H522 lung was -84% (active); in the test on A549/ATCC NSCLC it was -65% (active); in the test with 786-0 renal, 0.16% (active); in the test on COLO 205 colon, -81.5% (active).
For `COc1ccc(NC(=O)CSc2nnc(-c3cc(-c4ccccc4)nc4ccccc34)n2-c2ccccc2)cc1`, the growth is 92.1% in the test with NCI-H23 lung; 89.3% in the test on NCI-H226 lung; 94.6% in the test on NCI-H322M lung; 101% with HOP-62 NSCLC; 102% with NCI-H460 lung; 87.3% in the test with HOP-92 NSCLC. Besides, the growth was 80.1% with NCI-H522 lung, 92.4% in the test with A549/ATCC NSCLC, 97.3% with 786-0 renal and 116% with COLO 205 colon.
Turning to `COc1ccc(-c2nc3c(N)c(CO)c(C)nc3o2)cc1`, the growth in the test with NCI-H23 lung was 86.6%; in the test on NCI-H226 lung, 41.2%; in the test on NCI-H322M lung it was 92.5%; with HOP-62 NSCLC, 90.3%; in the test with NCI-H460 lung it was 108%; with HOP-92 NSCLC, 116%. Also, the growth in the test on NCI-H522 lung is 91.6%; in the test with A549/ATCC NSCLC it was 92.4%; with 786-0 renal it was 95.5%; with COLO 205 colon it was 109%.
Turning to `N#Cc1c(N)nc(NCCO)nc1-c1ccc(F)cc1`, the growth is 96.7% with NCI-H23 lung; 77.1% with NCI-H226 lung; 102% in the test with NCI-H322M lung; 93.3% with HOP-62 NSCLC; 103% in the test with NCI-H460 lung; 75.9% in the test on HOP-92 NSCLC. In addition, the growth with NCI-H522 lung was 86.6%; in the test with A549/ATCC NSCLC it was 71.8%; with 786-0 renal it was 97.1%; with COLO 205 colon it was 92.5%.
